# Compounds with a hit are over-represented: about 1.8% of the library has one in this group of screens.
# Sa RN4220 lethal: growth inhibition of S. aureus RN4220, primary screen, OD600 | actives 0.33% (n = 330,000) | AID 1259311, 2017 | inhibition, % (test concentration not listed) | 16 h; in the data active means inhibition above about 85%;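 further: plate controls were untreated cells for no effect and reference antibiotic for full effect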
# Sa ugtP lethal: growth inhibition of ugtP-null S. aureus, primary screen, RN4220 ugtP deletion, OD600 | 16 h | growth inhibition, % (concentration not given with the values) | actives 0.54% (n = 330,000) | AID 1259309, 2017; in the data active means growth inhibition above about 68%;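 further: plate controls were untreated wells for no effect and antibiotic for full effect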
# VHR inh abs: VHR1 phosphatase inhibitors, primary screen, biochemical, absorbance, uHTS; Dual specificity protein phosphatase 3 (Homo sapiens), P51452; recombinant VHR phosphatase, pNPP absorbance; actives 0.52% (n = 290,000); inhibition, % at 13.3 µM; in the data active means inhibition above about 50%
# PfHsp40 rescue: rescue of yeast from PfHsp40 toxicity, primary screen, S. cerevisiae, ATP luminescence | S. cerevisiae expressing PfHsp40, growth rescue | growth rescue, % at 12.5 µM | actives 0.68% (n = 340,000) | AID 504582, 2011; in the data active means growth rescue above about 28%, passing the limit was not always enough; inconclusive means no clear call, values can overlap the other calls;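 further: yeast W303a lacking pdr1 and pdr3 grown in galactose medium; growth measured after three days at 30 °C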
# PrPC surface inh: inhibitors of human cell surface prion protein PrPC, primary screen, cell-based, TR-FRET; Major prion protein (Homo sapiens), P04156; AID 720596, 2013; TR-FRET read-out; actives 0.43% (n = 370,000); inhibition, % at 13.8 µM; in the data active means inhibition above about 24%; further: 0% = median of the test wells and 100% = reference compound wells
# PrPC confirm: confirmation of inhibitors of cell surface human prion protein, confirmation, cell-based, TR-FRET | cell surface PrPC level | actives 65% (n = 1,500) | AID 743200, 2013 | inhibition, % at 13.8 µM | shares compounds with PrPC surface inh; in the data active means inhibition above about 25%
# LD9 tox: cytotoxicity in LD9 cells, cytotoxicity control for cell surface PrPc inhibitor project, cell-based, luminescence, high throughput; shares compounds with PrPC surface inh; luminescence viability; inhibition, % at 13.8 µM; actives 29% (n = 1,500); AID 743201, 2013; in the data active means inhibition above about 9.5%
# Active calls of the source: *; ? = inconclusive; nt = no result given.
SMILES,Sa RN4220 lethal,Sa ugtP lethal,VHR inh abs,PfHsp40 rescue,PrPC surface inh,PrPC confirm,LD9 tox
COc1cc(C=NNC(=O)c2ccc(Cl)c(S(N)(=O)=O)c2)ccc1OCC(N)=O,0,7,nt,nt,nt,nt,nt
CC(=O)OC[C@]12CC[C@H]3[C@@](C)(CC[C@H]4C(C)(C)CCC[C@]34C)[C@@H]1CC(C1=CC(=O)OC1O)O2 (stereo not given in full),nt,nt,nt,nt,54*,83*,99*
Cc1cc2ccccc2n1CCNC(=O)c1cccs1,19,13,-2,0,33*,25*,-5
O=C(NN=Cc1ccc(O)cc1)c1cc(-c2ccc(Cl)cc2)n[nH]1,nt,nt,nt,nt,26*,32*,4
CCN(CC)CC(C)(C)C(=O)/C=C/c1ccc(/C=C/C(=O)C(C)(C)CN(CC)CC)cc1,nt,nt,nt,0,90*,105*,96*
COc1cccc(NC(=S)NCCC(c2ccccc2)c2ccccc2)c1,-9,11,-1,3,9,nt,nt
O=C(COC(=O)c1ccc([N+](=O)[O-])o1)Nc1ccc2c(c1)OC(F)(F)O2,nt,nt,nt,nt,-29,nt,nt
CCN1C(=O)C2C(c3ccc(-c4ccc(OC)cc4)c(OC)c3)N[C@@](C)(C(=O)OC)C2C1=O (stereo not given in full),3,-5,nt,nt,nt,nt,nt
Fc1cccc(Cc2c(-c3ccco3)nc3ccc(Br)cn23)c1,nt,nt,nt,nt,51*,70*,0
CCOc1ccc2nc(NC(=O)c3ccco3)sc2c1,2,-6,20,-3,31*,39*,14*
COc1ccccc1OCc1cc(C(=O)N2CCN(C)C(c3ccccc3)C2)no1 (stereo not given),1,2,19,-1,2,nt,nt
O=C(C1=CC(c2csc3ccccc23)CC(OCc2ccc(CO)cc2)O1)N1CCOCC1 (stereo not given),6,3,nt,nt,nt,nt,nt
CN(C)S(=O)(=O)Oc1cccc(C(=O)Nc2ccc(Cl)cc2)c1,2,0,32,353*,27*,29*,12*
O=C(O)c1ccc(C=NNC(=O)c2cc(-c3ccc(Cl)cc3)n[nH]2)cc1,nt,nt,nt,nt,2,nt,nt
Cc1ccc2c(Cl)c(C(=O)NCC3CCCO3)sc2c1 (stereo not given),4,8,12,0,25*,37*,1
COc1ccc(Nc2nnc(-c3ccc(O)cc3)c3ccccc23)cc1C(N)=O,-1,-3,5,-2,94*,99*,3
CC[C@H](C)[C@@H]1NC(=O)[C@@H](CC(C)C)NC(=O)[C@H](C(C)C)NC(=O)[C@H]2CSSC[C@H](NC1=O)C(=O)N2,nt,nt,nt,nt,41*,47*,99*
O=C(Nc1ccccc1)Nc1cc(Cl)cc(Cl)c1,nt,nt,19,2,13,nt,nt
NC(=O)c1ccc2c(=O)n3c(-c4cc(Cl)c(N)c(Cl)c4)csc3nc2c1,3,8,11,0,32*,1,3
COc1ccc(C(=O)/C=C2\Sc3ccccc3N2C)cc1,7,7,36,1,-11,nt,nt
COc1ccc(NC(=O)Nc2cccc3c2OC(CN(C)S(=O)(=O)c2cccs2)C(C)CN(C(C)CO)C3=O)cc1 (stereo not given),3,2,nt,nt,nt,nt,nt
CC1CCN(C(=O)N2c3ccccc3Sc3ccccc32)CC1,2,15,8,1,1,nt,nt
CC1CCc2cc(F)cc3c(O)c(C(=O)NCC4CCCO4)c(=O)n1c23 (stereo not given),1,-9,5,?,31*,40*,-5
O=S(c1ccc2ccccc2c1)c1cnns1 (stereo not given),1,-10,18,-1,34*,6,76*
O=C1C(Cl)=C(NCCc2ccccc2)C(=O)c2ccccc21,37,13,nt,4,-17,nt,nt
SMILES,Sa RN4220 lethal,Sa ugtP lethal,VHR inh abs,PfHsp40 rescue,PrPC surface inh,PrPC confirm,LD9 tox
NC(=S)NN=Cc1ccc(-c2cc(Cl)ccc2Cl)o1,24,-13,nt,nt,nt,nt,nt
CC(Cn1nnc([N+](=O)[O-])n1)=NNC(=O)c1ccncc1,15,6,nt,nt,nt,nt,nt
CCc1cc(=O)oc2cc(OC(C)=O)cc(OC(C)=O)c12,-2,4,11,-1,47*,46*,-6
NC(Cc1ccc(Cl)cc1)c1csc(Nc2ncccn2)n1 (stereo not given),nt,nt,nt,nt,52*,60*,13*
Cc1ccc2cccc(NS(=O)(=O)c3ccccc3)c2n1,nt,nt,1,nt,34*,67*,71*
Nc1nonc1-n1nnc(C(=O)NN=Cc2cc(Cl)ccc2O)c1CN1CCCCCC1,-1,-1,nt,nt,nt,nt,nt
COc1ccc(-c2cc(-c3ccccc3)[n+](C)c(-c3ccccc3)c2)cc1,-1,-1,22,nt,-12,nt,nt
Cc1ccc(Cc2c(-c3ccc(C#N)cc3)nc3ccc(Br)cn23)cc1,nt,nt,nt,nt,42*,47*,2
O=C(N/N=C(\c1ccccc1)c1ccccn1)c1ccccc1Cl,nt,nt,2,9,10,nt,nt
O=C(O)CSc1ncnc2scc(-c3ccccc3)c12,3,0,-2,0,48*,72*,-8
COC(=O)C1=C(C(=O)OC)C2N(C)c3ccc(OC)cc3[C@@]23CC(C(=O)OC)N(S(=O)(=O)c2ccc([N+](=O)[O-])cc2)C3=N1 (stereo not given in full),3,3,nt,nt,nt,nt,nt
Cc1onc(-c2ccccc2)c1C(=O)Oc1cccnc1,0,-6,6,0,30*,1,-7
COc1cc(/C=C2\SC(=S)N(NS(=O)(=O)c3ccccc3)C2=O)ccc1O,57,31,13,-1,-27,nt,nt
CC(=O)Oc1ccc(C(=O)Nc2cccc(C(=O)c3ccc(C)c(C)c3)c2)cc1,-3,16,nt,1,35*,14,6
Cc1cc2ccccc2n1CCNC(=O)C1CC1,19,16,33,1,28*,7,-2
CCOc1cc(N2CCOCC2)c(OCC)cc1NC(=O)COC(=O)c1cc(C)cc(C)c1,7,2,28,2,-3,nt,nt
COc1cc(C#Cc2c(-c3cncn3C)n(C)c3ccc(-c4ccc5[nH]ccc5c4)cc23)cc(OC)c1,-9,-5,nt,0,27*,16,14*
CCc1cc(=S)n2c([nH]c3ccccc32)c1C#N,74,76,4,-1,nt,nt,nt
COc1ccc(CNC(=O)CN2C(=O)C3CCCN3c3ncc(Cl)cc32)cc1 (stereo not given),2,-8,19,1,26*,-10,-4
CC(C)(C)OC(=O)NN=Cc1c[nH]c2ccccc12,7,-1,nt,nt,nt,nt,nt
O=C(Nc1cccc(Cl)c1)Nc1cccc(Cl)c1,2,-18,18,-1,6,nt,nt
CC(C)c1ccc(N2C(=O)NC(=O)C(=CC=Cc3ccco3)C2=O)cc1,0,-2,nt,nt,nt,nt,nt

# Source: PubChem
